Here are results for 95 molecules from PubChem BioAssay AID463195 (Sanford-Burnham Center for Chemical Genomics, 2010).

Molecules are shown by their SMILES. The campaign covered roughly 330,000 compounds. About 4,600 (1.4%) were called active.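 The calls were made as follows: active = inhibition of 40% or more at the single tested concentration; inactive = the rest.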 Only a selection was taken, and actives are over-represented in it overall.

This assay can be described thus: wild-type TIM10 yeast growth inhibition – luminescence, uHTS, counter-screen for tim10-1 yeast inhibitor project, primary screen (AID 463195).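 Also: wild-type TIM10 isogenic control strain grown at permissive 25 °C; 0% = DMSO yeast wells and 100% = minimal medium wells without yeast.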 The settings on record: S. cerevisiae TIM10 strain growth, BacTiter-Glo luminescence, 24 h; at 10 µM; stronger effect = higher value.
With `COc1ccc(CCNC(=O)CSc2nnc(-c3cccc(F)c3)o2)cc1OC`, the inhibition was 1.74% (inactive). As to `CCOC(=O)C(=CNc1cccc(C)n1)C(=O)OCC`, the inhibition is -4.77% (inactive).

Regarding `CCC1CCc2c(sc(NC(C)=O)c2C#N)C1` (stereo not given), the inhibition is 7.23% (inactive). Consider `COc1ccc(/C=N/Nc2ccccc2C(=O)O)cc1`, for which the inhibition was 13.9% (inactive). The result for `CCOC(=O)C1=C(CSc2nccn2C)NC(=O)NC1c1ccc(OC)cc1` (stereo not given) reads 9.58% (inactive); that for `CC(C)(C)C1CCC(=NNC(=O)c2cc(-c3ccccc3)n[nH]2)CC1` (stereo not given), -10.2% (inactive); that for `CCc1cccc(NC(=O)C2CCCN(S(=O)(=O)c3ccc4[nH]c(=O)ccc4c3)C2)c1` (stereo not given), -4.86% (inactive).

In the case of `CCOCCCNC(=O)c1cn(CC(C)C)c(=O)c2c1c1ccccc1n2C`, the inhibition was 3.76% (inactive). With `O=C(Nc1cccc(-n2cnnn2)c1)c1cccnc1` the figure was 5.34% (inactive); with `CN(C)CCN(C(=O)C1=COCCO1)c1nc2ccc(Cl)cc2s1`, 79.4% (active); with `O=C(Nc1nc(-c2ccco2)c(-c2ccco2)s1)c1ccco1`, 40.3% (active). As for `CCOCCCn1c(SCC(=O)Nc2cc(OC)ccc2OC)nc2ccccc2c1=O`, the inhibition was 11.4% (inactive). With `Cc1c(C)c(C)c(S(=O)(=O)NCCc2ccccn2)c(C)c1C` the figure was 7.03% (inactive). Consider `COC(=O)c1sccc1NC(=O)CSc1ccccc1NS(=O)(=O)c1cc(Cl)ccc1Cl`, for which the inhibition is 10% (inactive). The result for `COc1ccc2[nH]cc(CCN3C(=O)c4ccc(C(=O)O)cc4C3=O)c2c1` reads -1.99% (inactive); that for `Cc1ccc(NS(=O)(=O)c2ccc3c(c2)n(C)c(=O)c(=O)n3C)c(C)c1`, -2% (inactive). With `O=C(Oc1cccc(C(=S)N2CCOCC2)c1)c1cccc(Cl)c1` the figure was 17.1% (inactive). On to `CC(C)n1c(O)c(N=Nc2ccccn2)c2ccccc21`, for which the inhibition was 3.1% (inactive). With `COc1ccccc1C(=O)Nc1nc2nc(-c3ccccc3)cc(=O)n2[nH]1` the figure was -9.51% (inactive); with `COCCNC(=O)C(OC(=O)c1cccs1)c1ccc(F)cc1` (stereo not given), 10.9% (inactive); with `Cc1ccnc(SCC(=O)Nc2cccc(S(=O)(=O)N3CCOCC3)c2)n1`, -2.35% (inactive).

For the molecule `O=C(CN1CCN(S(=O)(=O)c2ccc3ccccc3c2)CC1)NC(=O)NC1CCCCC1`, the inhibition is 44.2% (active). With `Cn1c(SCc2ccc(F)cc2)nnc1-c1ccncc1` the figure was -15.7% (inactive). Turning to `CCn1nnc(NC(=O)c2cc(Cl)c(OC)c(Cl)c2)n1`, the inhibition was -27.2% (inactive). Regarding `N#CCC(=O)N/N=C/c1cn(Cc2ccc3ccccc3c2)c2ccccc12`, the inhibition was -20.2% (inactive). On to `Cn1cccc1Cc1nnc(SCC(=O)NCCc2ccccc2)n1-c1ccc(F)cc1`, for which the inhibition is 10.2% (inactive). The result for `COc1ccccc1NC(=O)CSc1nnc(Cn2nnc(-c3ccccc3)n2)n1-c1ccccc1` reads 6.08% (inactive); that for `CSCCC(NC(=O)COc1ccccc1)C(=O)OCCOc1ccc(F)cc1` (stereo not given), -0.639% (inactive); that for `COc1cc(Br)cc(/C=N/c2ncn[nH]2)c1O`, 48.7% (active). The result for `S=C(NCc1ccc(Cl)cc1)NC12CC3CC(CC(C3)C1)C2` reads 61.1% (active); that for `COc1cccc(NC(=S)N(CCc2c(C)[nH]c3ccccc23)Cc2ccco2)c1`, 15.9% (inactive); that for `COc1ccccc1OCCC(=O)OCC(=O)NCc1ccccc1`, 9.81% (inactive). With `Cn1c(CC2Sc3ccccc3NC2=O)nnc1SCC(=O)c1ccc(Cl)cc1` (stereo not given) the figure was 2.41% (inactive).

With `CC(=O)c1ccc(NC(=S)NC(=O)CC(C)C)cc1`, the inhibition is 28.8% (inactive).

With `O=C(Nc1ccc(F)cc1)c1cc2c(s1)CCCC2`, the inhibition was 14% (inactive).

As for `CN(C)CCc1c[nH]c2ccc(Cn3cncn3)cc12`, the inhibition was 5.24% (inactive). The result for `COC(=O)c1c(NC(=O)COc2ccc(Cl)cc2Cl)sc2c1CC(C)(C)NC2(C)C` reads 41.3% (active); that for `COc1ccc(C(CNC(=O)COc2ccccc2OC)N2CCCCC2)cc1` (stereo not given), 0.651% (inactive). The result for `COc1ccc(C(=O)N2CC3(C)CC2CC(C)(C)C3)cc1OC` (stereo not given) reads 9.33% (inactive). With `Cc1ccc(NC(=O)COC(=O)CN2CCCCCC2=O)c(C)c1` the figure was 7.63% (inactive); with `O=C(Cc1ccccc1)NC(=S)Nc1ccc(N2CCCCC2)cc1`, 40.2% (active). On to `C=CCN(c1ccc(Cl)cc1)S(=O)(=O)c1cccc(C(=O)OCC(=O)N(C)C)c1`, for which the inhibition was -12.8% (inactive). The result for `O=C(ON=C1CCN(S(=O)(=O)c2ccccc2)CC1)c1ccc(Cl)cc1` reads 48% (active); that for `CC(C)CC(COCc1ccc(Cl)cc1)N1CCN(C(=O)c2ccc(C(F)(F)F)cc2)CCC1=O` (stereo not given), 17.7% (inactive); that for `O=C1c2ccccc2S(=O)(=O)N1CC(O)Cn1c2ccccc2c2ccccc21` (stereo not given), 79.5% (active). `c1ccc(C2=Nc3cccc4cccc(c34)N2)cc1`: the inhibition is 42.2% (active). For `COc1cc2cc(CN(CCN3CCCC3)C(=O)Nc3ccccc3Cl)c(=O)[nH]c2cc1OC`, the inhibition is 1.82% (inactive). With `O=C(Nc1ccccc1F)c1ccc(S(=O)(=O)N2CCCCCC2)cc1` the figure was 12.4% (inactive); with `Cc1ccc(C(C[N+](=O)[O-])c2c(C)cc3ccccn23)cc1` (stereo not given), 21.6% (inactive).

With `C[C@H](NC(=O)c1[nH]cnc1C(=O)Nc1nccs1)c1ccccc1`, the inhibition is 6.5% (inactive). The result for `Cc1nnnn1/C(=C\c1ccccc1)C(=O)OCC(=O)N1CC2(C)CC1CC(C)(C)C2` (stereo not given) reads 62.3% (active); that for `COc1cc(C=NNC(=O)c2cccnc2)ccc1OC(=O)c1ccccc1F`, 7.06% (inactive); that for `COC1=C(N2CCOCC2)C(=O)c2ccccc2C1=O`, -3.21% (inactive). On to `COc1ccc(C(C)(C)C)cc1NC(=O)CCN1C(=O)C2CCCCC2C1=O` (stereo not given), for which the inhibition was 24.4% (inactive).

For `C=CCSC(CC)(CC)C(N)=O`, the inhibition was 2.57% (inactive).

Take `O=C(Nc1ccc([N+](=O)[O-])cc1)C1CC12CCC2` (stereo not given): the inhibition was 14.3% (inactive). In the case of `Nc1ccc(-c2nnc(-c3ccccc3)o2)cc1`, the inhibition is 8.79% (inactive). For `COc1cccc(CNC(C)C(=O)Nc2ccc(S(=O)(=O)N3CCCC3)cc2)c1` (stereo not given), the inhibition was 18.4% (inactive). With `COc1ccc(Cn2c(=O)cc(C)[nH]c2=S)cc1` the figure was 8.93% (inactive); with `O=c1c2ccccc2nnn1CSc1nc2sc3c(c2c(=O)n1CC1CCCO1)CCC3` (stereo not given), 25.8% (inactive). The result for `Cc1ccccc1-c1nc(C#N)c(NCc2ccco2)o1` reads 46.8% (active).

Take `CC(OC(=O)c1ccc2ccccc2n1)C(=O)c1ccccc1` (stereo not given): the inhibition was 3.19% (inactive). The result for `CCSc1ncnc2c(C#N)c3n(c12)CCCCC3` reads -29.8% (inactive); that for `CC(=O)c1c(C)n([O-])c2ccccc2[n+]1=O`, -2.57% (inactive). `O=[N+]([O-])c1cccc2ncccc12`: the inhibition is -18% (inactive). On to `O=C(CN1CCCCC1)NC(=O)Nc1ccccc1F`, for which the inhibition is -12.6% (inactive).

For the molecule `O=C(CN1CCN(C(=O)c2cccc(F)c2)CC1)Nc1ccccc1F`, the inhibition was -0.2% (inactive).

Turning to `COC(C[C@@H]1O[C@@H]1C(=O)[C@H](C)OCc1ccccc1)OC`, the inhibition was -11% (inactive). The result for `CC(C)(C)N(CC#CCC(O)(c1ccccc1)C1CCCC1)CCO` (stereo not given) reads 0.266% (inactive); that for `CCc1cccc(CC)c1NC(=S)NCc1ccc2[nH]c(C)cc2c1`, 54% (active); that for `COc1ccc(N2C(=O)C3C(C2=O)C(C(=O)c2ccccc2)N2CCCC32)cc1` (stereo not given), 7.93% (inactive). The result for `CCOC(=O)c1sc2nc(C)nc(Nc3ccc(OC)c(OC)c3)c2c1C` reads -3.77% (inactive); that for `CC1CCCC(C)N1C(=O)CN1CCN(c2nc(-c3ccc(F)cc3)cs2)CC1` (stereo not given), 44.9% (active); that for `O=C1N[C@H](Cc2c[nH]c3ccccc23)COC(=O)[C@H](Cc2ccc(F)cc2)C/C=C\C[C@H]1CC(=O)N(CCO)Cc1ccccc1`, -8.49% (inactive). With `Cc1cc(C)cc(NS(=O)(=O)Cc2ccccc2)c1` the figure was -1.77% (inactive).

`COc1ccc(/C=C(\C#N)C(=O)ONC2=NCCCCC2)cc1`: the inhibition is 48.5% (active). With `CC(C)NC(=O)NC(=O)CSc1nnc(-c2ccccc2F)n1N` the figure was 5.49% (inactive). As to `O=C(COC(=O)c1cc([N+](=O)[O-])ccc1NCc1ccccc1)NC1CCCCC1`, the inhibition is -9.16% (inactive). On to `O=Cc1c(Nc2ccccc2Cl)nc2ccccn2c1=O`, for which the inhibition is 4.5% (inactive). Turning to `CCN(CC)C(=O)c1sc2nc(-c3ccccc3)ccc2c1N`, the inhibition was 18.6% (inactive). Regarding `COc1ccc(Cc2nnc(N/N=C/c3ccccc3O)[nH]c2=O)cc1OC`, the inhibition was 9.37% (inactive). With `CN(C)c1ccnc2sc(C(=O)c3ccccc3)c(N)c12` the figure was 40.4% (active); with `O=C(CSc1ncn[nH]1)N/N=C/c1ccc(F)cc1`, -3.76% (inactive). As for `O=C(O)CC1(CC(=O)Nc2cccc(C(F)(F)F)c2)CCCC1`, the inhibition was -9.42% (inactive). The result for `Cc1nc(NNC(=O)c2ccccc2)cc(-c2ccccc2)n1` reads 10.7% (inactive); that for `COCCNc1nc(-n2nc(C)cc2C)nc2sc3c(c12)CCCC3`, 26.3% (inactive); that for `COCCNC(=O)/C(C#N)=C/c1cccc(OCc2ccccc2)c1`, 55.7% (active). With `O=C(NC(Nc1nc2ccc([N+](=O)[O-])cc2s1)(C(F)(F)F)C(F)(F)F)c1ccccc1` the figure was 76.9% (active); with `COc1ccc(S(=O)(=O)NC(C)c2ccccc2)cc1C(=O)N1CCCCC1` (stereo not given), 13.1% (inactive). `O=C(Nc1ccccc1)/C(=C\c1ccco1)NC(=O)c1ccco1`: the inhibition is -2.56% (inactive). With `CCOC(=O)C1Sc2[nH]c(=O)sc2C(c2ccc(Cl)cc2)C1C(=O)OCC` (stereo not given) the figure was 44.2% (active).

Regarding `CC[C@@H]1Cc2cc(O)ccc2C2=C1c1ccc(O)cc1C[C@H]2CC`, the inhibition is 58.9% (active).

With `O=C(NCCN1C(=O)S/C(=C\c2cccnc2)C1=O)c1cccc(OC(F)F)c1`, the inhibition was 43.2% (active). The result for `CCOC(=O)c1cnc2ccc(F)cc2c1Nc1ccc2c(c1)OCCO2` reads 37.4% (inactive); that for `O=C(/C=C/c1ccc(N2CCOCC2)cc1)c1ccccc1`, 39.5% (inactive).

As a reminder, the inhibition is the relative decrease from the control value, in per cent.
